Laboratory results from PubChem BioAssay.
“And” between values parts separate entries of the source, which are not always exact repeats. Equal entries are not always repeated. The source made the active and inactive calls.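 The calls were made as follows, unless noted: active = thallium flux through the channel raised or lowered by more than 3 SD from vehicle-only wells, actives on both sides; inactive = the rest.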

Tests used:
[1] = tested on: Hepatitis C virus NS3 helicase; assay: HCV NS3 helicase inhibitors, primary screen, biochemical, fluorescence polarization, NIH Clinical Collection (AID 743270; call rule not given here); details: NS3 helicase binding to Cy5-dT15 DNA, stronger effect = higher value, concentration not given here
[2] = biological target: Single-stranded DNA-binding protein (Escherichia coli (strain K12)) (UniProt P0AGE0); assay: E. coli SSB displacement from DNA, counter-screen for HCV NS3 helicase inhibitor project, biochemical, fluorescence polarization, NIH Clinical Collection (AID 743271; in the data active = inhibition above about 28%); details: stronger effect = higher value, concentration not given here
[3] = fluorescence interference in NS3h assay format, artefact control for HCV NS3 helicase inhibitor project, biochemical, NIH Clinical Collection (AID 743272; call rule not given here;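 also: HCV NS3 helicase with a Cy5 labelled single stranded DNA probe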); details: fluorescence interference counterscreen, stronger effect = lower value
[4] = stimulators of nuclear beta-catenin in C2C12, primary screen, imaging, WNT3A-conditioned medium, mouse C2C12, NPC library (AID 1117326; in the data active = nuclear beta-catenin stimulation mostly above about 4.2%, no sharp cut-off; inactive = mostly below about 10%); details: stronger effect = higher value
[5] = stimulators of insulin release from INS-1E, primary screen, cell-based, 5 mM glucose, NPC library (AID 1117329;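 active = compound raises insulin release from rat beta cells at 5 mM glucose, no numeric limit stated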); details: rat INS-1E insulin secretion, at 10 µM, stronger effect = higher value
[6] = growth inhibition of GSK3B-pretreated HCT116 cells – cell-based, CellTiter-Glo, 0.2 to 20 µM (AID 1117336;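 active = compounds lowering colon cancer cell viability after pretreatment blocking the GSK3B kinase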); details: HCT116 viability after GSK3B inhibitor, at 20 µM, stronger effect = higher value
[7] = inhibition of endothelial tube formation, primary screen, imaging, VEGF stimulated, CD31 staining, tube area, NPC library (AID 1117340;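 active = compound that reduces growth-factor-driven endothelial tube area in a mixed cell culture, no cutoff stated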); details: VEGF-stimulated ADSC/ECFC co-culture, at 10 µM, stronger effect = higher value
[8] = glucagon-like peptide 1 release enhancers, primary assay, NCI-H716 cell line, NPC library (AID 1117341;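 active = compound raises GLP1 secretion from the human gut endocrine cells, with no numeric limit stated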); details: NCI-H716 cells, at 10 µM, stronger effect = higher value
[9] = HCT116 colon cancer cell growth inhibition, primary screen, CellTiter-Glo luminescence, NPC library (AID 1117342;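 active = compounds that lower survival of HCT116 colon cancer cells in the luminescence readout, no numeric limit stated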); details: at 20 µM (top of the series)
[10] = CellTiter-Glo luminescent readout of SW480 viability loss, NPC library primary (AID 1117343;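 active = compounds that lower viability of the colon cancer cells in the luminescence readout, with no numeric limit stated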); details: CellTiter-Glo luminescence; at 20 µM (top of the series)
[11] = decreased DLD-1 cellular survival, CellTiter-Glo luminescent readout, NPC compound collection, primary HTS (AID 1117346;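 active = compounds that lower survival of DLD-1 colon cancer cells in the luminescence readout, no cutoff given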); details: DLD-1 viability, CellTiter-Glo luminescence; at 20 µM (top of the series)
[12] = biological target: 6-phosphogluconate dehydrogenase, decarboxylating (Homo sapiens) (UniProt P52209); assay: 6PGD enzyme inhibitors, primary screen, biochemical, human, recombinant enzyme, NADPH absorbance (AID 1159550;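 active = at least 20% inhibition of 6-phosphogluconate dehydrogenase activity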); details: recombinant 6PGD, NADPH absorbance 341 nm; at 10 µM; stronger effect = higher value
[13] = sensitizers of A549 cells to miR-34 induction, primary screen, imaging, A549 dox-inducible miR-34, nuclei and caspase counts (AID 1347080;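 active = compounds whose cell count with miR-34 switched on is under 0.7 times the count with it off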); details: A549 miR-34 inducible, Hoechst nuclei count, 48 h
[14] = survival rescue of mitochondrial mutant cells in low glucose, primary screen, MELAS cybrids, Rieske KO mouse fibroblasts, CellTiter-Glo (AID 1508586;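 active = mean z-score across replicates of 1.96 or higher in either the MELAS or the Rieske mutant cell line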;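 also: z relative to plate mean and SD of compound and empty wells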)
[15] = biological target: NAD(+) hydrolase SARM1 (Homo sapiens) (UniProt Q6SZW1); assay: SARM1 TIR NADase inhibitors, cell lysate, NAD-Glo luminescence (AID 1508614;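 active = compound whose remaining NAD level is above about 45 nM, limit read from the data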;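 also: higher remaining NAD means stronger inhibition of SARM1 NADase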); details: SAM-TIR HEK293T lysate NADase, at 1 µM, stronger effect = higher value
[16] = biological target: Mitogen-activated protein kinase 7 (Homo sapiens) (UniProt Q13164); assay: ERK5 transactivation activators in reporter cells, primary screen, cell-based, HTS (AID 1508626;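 active = luciferase signal above three times the same-plate solvent-only control wells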;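 also: luciferase driven by Gal4-ERK5 fusion binding five Gal4 sites before minimal TATA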); details: HeLa Gal4-ERK5 transactivation, 18 h, at 5 µM, stronger effect = higher value
F380Y = assay: modulators of BK channel variants, profiling panel, selectivity assay, cell-based, U2OS BacMam, thallium flux, beta subunits (AID 1259406); details: at 30 µM;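 also: initial slope of Thallos dye fluorescence rise after thallium is added; log ratio against the mean of 0.3% DMSO vehicle wells on the same plate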
F380Y/beta2Delta = assay: as above; details: at 30 µM
[17] = biological target: Calcium-activated potassium channel subunit alpha-1 (Homo sapiens) + Leucine-rich repeat-containing protein 26 (Homo sapiens) (UniProt Q12791+Q2I0M4); assay: as above; details: F380Y/Slo1WT/gamma1, at 30 µM
[18] = differential killing of epithelial or mesenchymal cells, primary screen, imaging, PC-3E GFP, TEM4-18 mCherry, co-culture (AID 1345086;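 active = compounds killing one labelled cell type while sparing the other, by normalised counts and ratio limits, not self-fluorescent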;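 also: cells exposed to compound for 72 h before imaging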;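 as to red/green cell ratio (normalised): normalised mesenchymal count divided by normalised epithelial count so high means epithelial killing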); details: imaging cell counts, at 1 µM
[19] = stronger effect = lower value, cell number ratio, induced over uninduced
[20] = measured here: relative caspase fold change +Dox/-Dox
[21] = measured here: total cells with miR-34 induction, stronger effect = lower value
[22] = measured here: total cells without miR-34 induction
[23] = MELAS cybrid survival, CellTiter-Glo 48 h, stronger effect = higher value
[24] = Rieske KO mouse fibroblast survival, CellTiter-Glo 72 h

Sequence of Calcium-activated potassium channel subunit alpha-1 (Homo sapiens) + Leucine-rich repeat-containing protein 26 (Homo sapiens) (Q2I0M4 whole entry, looked up, one chain of several): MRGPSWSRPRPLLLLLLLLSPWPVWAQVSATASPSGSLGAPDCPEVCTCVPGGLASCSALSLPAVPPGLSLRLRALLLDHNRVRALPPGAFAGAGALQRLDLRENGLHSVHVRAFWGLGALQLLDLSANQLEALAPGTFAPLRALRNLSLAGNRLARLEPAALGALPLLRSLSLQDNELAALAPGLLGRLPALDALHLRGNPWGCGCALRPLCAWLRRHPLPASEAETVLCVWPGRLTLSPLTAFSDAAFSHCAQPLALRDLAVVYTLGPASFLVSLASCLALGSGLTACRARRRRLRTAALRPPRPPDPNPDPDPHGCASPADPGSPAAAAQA
Sequence of Mitogen-activated protein kinase 7 (Homo sapiens) (Q13164 whole entry, looked up, the tested form may be a part): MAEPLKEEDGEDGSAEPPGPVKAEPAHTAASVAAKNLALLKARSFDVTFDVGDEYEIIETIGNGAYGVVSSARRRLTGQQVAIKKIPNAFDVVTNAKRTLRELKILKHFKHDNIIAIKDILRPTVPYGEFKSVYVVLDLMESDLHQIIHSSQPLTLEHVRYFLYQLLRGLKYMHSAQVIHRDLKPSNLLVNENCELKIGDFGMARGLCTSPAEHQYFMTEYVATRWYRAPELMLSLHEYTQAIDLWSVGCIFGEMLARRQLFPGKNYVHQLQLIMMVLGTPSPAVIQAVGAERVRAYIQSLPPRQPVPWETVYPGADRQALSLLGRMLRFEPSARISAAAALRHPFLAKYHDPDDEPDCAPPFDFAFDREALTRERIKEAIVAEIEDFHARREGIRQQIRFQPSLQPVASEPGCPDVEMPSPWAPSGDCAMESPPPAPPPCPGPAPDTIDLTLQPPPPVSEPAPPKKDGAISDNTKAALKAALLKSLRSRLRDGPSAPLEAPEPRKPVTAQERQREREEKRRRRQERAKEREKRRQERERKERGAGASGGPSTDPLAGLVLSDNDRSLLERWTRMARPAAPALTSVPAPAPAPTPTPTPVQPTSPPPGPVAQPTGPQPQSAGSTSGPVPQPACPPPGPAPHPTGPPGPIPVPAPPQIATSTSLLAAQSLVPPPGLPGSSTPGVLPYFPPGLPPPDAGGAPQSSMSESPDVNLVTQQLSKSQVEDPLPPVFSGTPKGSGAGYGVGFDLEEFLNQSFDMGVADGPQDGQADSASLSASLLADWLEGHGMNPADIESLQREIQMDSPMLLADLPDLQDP
Sequence of NAD(+) hydrolase SARM1 (Homo sapiens) (Q6SZW1 whole entry, looked up, the tested form may be a part): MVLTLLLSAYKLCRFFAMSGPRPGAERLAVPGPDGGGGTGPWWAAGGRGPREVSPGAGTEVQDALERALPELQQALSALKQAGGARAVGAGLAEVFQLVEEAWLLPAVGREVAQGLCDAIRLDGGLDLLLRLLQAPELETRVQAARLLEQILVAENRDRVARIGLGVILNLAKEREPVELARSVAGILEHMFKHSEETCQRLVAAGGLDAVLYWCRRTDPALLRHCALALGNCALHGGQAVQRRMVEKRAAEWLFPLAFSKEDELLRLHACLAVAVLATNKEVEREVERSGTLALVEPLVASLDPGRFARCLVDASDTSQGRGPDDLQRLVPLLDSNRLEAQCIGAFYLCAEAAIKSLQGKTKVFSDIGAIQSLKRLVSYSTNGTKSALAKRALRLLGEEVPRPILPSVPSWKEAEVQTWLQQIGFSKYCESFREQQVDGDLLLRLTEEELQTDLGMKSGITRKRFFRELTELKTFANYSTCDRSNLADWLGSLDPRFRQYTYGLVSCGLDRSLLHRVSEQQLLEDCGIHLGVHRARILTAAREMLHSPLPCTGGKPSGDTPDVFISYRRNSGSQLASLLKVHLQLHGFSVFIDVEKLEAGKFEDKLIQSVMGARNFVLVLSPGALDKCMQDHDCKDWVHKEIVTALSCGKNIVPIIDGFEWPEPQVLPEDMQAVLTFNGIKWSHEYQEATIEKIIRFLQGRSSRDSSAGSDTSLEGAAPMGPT
Sequence of 6-phosphogluconate dehydrogenase, decarboxylating (Homo sapiens) (P52209 whole entry, looked up): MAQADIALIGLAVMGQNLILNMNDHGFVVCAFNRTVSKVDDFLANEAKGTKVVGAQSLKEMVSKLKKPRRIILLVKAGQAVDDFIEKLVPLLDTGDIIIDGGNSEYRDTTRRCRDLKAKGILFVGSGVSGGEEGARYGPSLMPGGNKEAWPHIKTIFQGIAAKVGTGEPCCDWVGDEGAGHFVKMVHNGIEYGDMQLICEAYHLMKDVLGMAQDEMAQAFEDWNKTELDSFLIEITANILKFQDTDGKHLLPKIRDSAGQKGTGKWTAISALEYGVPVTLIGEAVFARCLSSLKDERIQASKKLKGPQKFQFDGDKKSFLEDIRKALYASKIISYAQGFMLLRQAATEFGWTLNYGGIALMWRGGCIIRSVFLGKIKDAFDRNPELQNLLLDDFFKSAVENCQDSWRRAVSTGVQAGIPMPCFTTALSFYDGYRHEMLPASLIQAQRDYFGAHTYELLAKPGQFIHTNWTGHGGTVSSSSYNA

C#C[C@]1(O)CC[C@H]2[C@@H]3CCC4=CC(=O)CC[C@@H]4[C@H]3CC[C@@]21CC
8700 and 5730 and 8530: cell count [13, 21]
inactive: inhibition [1] -3.56% | inhibition [2] -0.1% | fluorescence ratio [3] 0.96 | nuclear beta-catenin stimulation ([4]; at 10 µM) 2.2% | insulin secretion stimulation [5] -1.1% | viability decrease [6] -54.4% | tube area decrease [7] 0.1% | GLP1 secretion stimulation [8] 4.1% | inhibition of viability [9] -5.1% | viability decrease (inhibition) [10] 4.3% | viability decrease (inhibition) [11] -24.6% | inhibition [12] -0.702% | fold change [13, 19] 0.855 and 0.976 and 0.873 | z-score [14, 23] 1.16 and 0.00976 | remaining NAD [15] 10 nM | luciferase signal [16] 44 AU | log fold change Tl+ flux (F380Y) 0.0315 | log fold change Tl+ flux (F380Y/beta2Delta) 0.00649 | log fold change Tl+ flux [17] 0.0485
-0.1%: nuclear beta-catenin stimulation ([4]; stimulation, at 2 µM)
1.41 and 0.657: z-score [14, 24]
10200 and 5870 and 9770: cell count [13, 22]
1.39 and 1.03 and 0.879: fold change [13, 20]

CN(C)CCOC(c1ccccc1)c1ccccc1
-1%: nuclear beta-catenin stimulation ([4]; stimulation, at 2 µM)
0.641 and 0.428 and 1.04: z-score [14, 24]
1.28: normalised cell number ([18]; measured here: epithelial PC-3E GFP cell survival)
1.37: normalised cell number ([18]; measured here: mesenchymal TEM4-18 mCherry cell survival)
inactive: inhibition [1] -1.19% | inhibition [2] 5.29% | fluorescence ratio [3] 0.99 | nuclear beta-catenin stimulation ([4]; at 10 µM) 0.5% | insulin secretion stimulation [5] 14.4% | viability decrease [6] -17.4% | tube area decrease [7] 1% | GLP1 secretion stimulation [8] 4.4% | inhibition of viability [9] 36.7% | viability decrease (inhibition) [11] 1% | inhibition [12] 11.2% | red/green cell ratio (normalised) ([18]; actives lie on both sides, counts scaled to control wells, 1 = unselective) 1.07 | z-score [14, 23] -0.301 and 0.806 and -0.802 | remaining NAD [15] 10 nM | luciferase signal [16] 36 AU | log fold change Tl+ flux (F380Y) 0.0428 | log fold change Tl+ flux (F380Y/beta2Delta) 0.0216 | log fold change Tl+ flux [17] -0.0145
active: viability decrease (inhibition) [10] 57.8%

C[C@]12C=CC(=O)C=C1CC[C@@H]1[C@@H]2[C@@H](O)C[C@@]2(C)[C@H]1CC[C@]2(O)C(=O)CO
7530 and 6090 and 6580: cell count [13, 21]
8090 and 7780 and 7760: cell count [13, 22]
inactive: inhibition [1] -1.36% | inhibition [2] 0.29% | fluorescence ratio [3] 0.96 | nuclear beta-catenin stimulation ([4]; at 10 µM) -2.6% | insulin secretion stimulation [5] 1.6% | viability decrease [6] -2.7% | tube area decrease [7] 11.2% | GLP1 secretion stimulation [8] -0.5% | inhibition of viability [9] -3.5% | viability decrease (inhibition) [10] -1.5% | viability decrease (inhibition) [11] -18.8% | inhibition [12] -5.44% | fold change [13, 19] 0.93 and 0.783 and 0.847 | z-score [14, 23] 0.367 and 0.381 | remaining NAD [15] 10 nM | luciferase signal [16] 84 AU | log fold change Tl+ flux (F380Y) 0.0238 | log fold change Tl+ flux (F380Y/beta2Delta) 0.0411 | log fold change Tl+ flux [17] -0.0308
-0.7%: nuclear beta-catenin stimulation ([4]; stimulation, at 2 µM)
-0.0179 and 1.19: z-score [14, 24]
1.73 and 1.43 and 1.29: fold change [13, 20]
